This passage reports outcome results from PubChem BioAssay (NCATS).

SMILES strings stand for the structures. Calls of active or inactive are those of the source. Calls follow the shape of the dose curve; as a rule, active = well fitted inhibition curve with a large enough effect; inconclusive = small, poorly fitted or top-dose-only effect; inactive = flat fitted curve, though single readings scatter.

Sequence of ATP-dependent DNA helicase Q1 (Homo sapiens) (P46063 whole entry, looked up): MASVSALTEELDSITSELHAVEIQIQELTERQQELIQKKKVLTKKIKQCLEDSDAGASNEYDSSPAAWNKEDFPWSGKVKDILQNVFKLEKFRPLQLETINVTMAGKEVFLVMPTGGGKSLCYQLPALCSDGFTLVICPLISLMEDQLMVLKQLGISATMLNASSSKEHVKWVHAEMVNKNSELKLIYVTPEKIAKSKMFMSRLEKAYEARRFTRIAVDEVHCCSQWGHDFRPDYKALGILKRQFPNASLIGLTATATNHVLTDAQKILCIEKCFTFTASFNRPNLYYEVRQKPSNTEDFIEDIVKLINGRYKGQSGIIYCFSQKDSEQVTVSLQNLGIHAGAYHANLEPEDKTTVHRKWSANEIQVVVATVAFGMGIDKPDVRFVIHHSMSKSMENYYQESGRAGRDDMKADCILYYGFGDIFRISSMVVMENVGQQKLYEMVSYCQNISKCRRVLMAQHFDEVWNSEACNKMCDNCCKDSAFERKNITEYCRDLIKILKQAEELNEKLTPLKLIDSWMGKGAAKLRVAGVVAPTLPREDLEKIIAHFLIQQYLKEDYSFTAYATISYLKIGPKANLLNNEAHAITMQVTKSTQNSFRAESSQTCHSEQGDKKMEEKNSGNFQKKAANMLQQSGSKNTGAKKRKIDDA

The experiment addresses ATP-dependent DNA helicase Q1 (Homo sapiens) (UniProt P46063). Put plainly: qHTS Validation Assay for Inhibitors of RecQ-Like Dna Helicase 1 (RECQ1) (AID 2353). To be noted: recombinant RECQ1 helicase DNA unwinding assay; series mostly up to 25.6 µM. The source says:
Survival of cells and the faithful propagation of the genome depend on elaborate mechanisms of detecting and repairing DNA damage. Treatment of advanced cancer relies on radiation therapy or chemotherapy, which kill cancer cells by causing extensive DNA damage. It is often found, that cancer cells develop resistance to therapy through enhanced activity of DNA repair functions; this has led to an increased interest in developing drugs that interfere with DNA repair, which could sensitize cancer cells to conventional therapy.
This validation qHTS assay pertains to human RECQ1, which is important in resolving abnormal DNA structures formed during replication or homologous recombination. Shutting down the expression of RECQ1 leads to chromosomal instability and higher radiation sensitivity in cultured cells.
The validation assay was a fluorescence quenching based kinetic qHTS for RECQ1 Helicase DNA unwinding. The activity was measured as ATP-dependent separation of a 20-bp DNA duplex extended by 30-nt single-stranded tails (forked duplex). The forked DNA substrate was tagged with rhodamine fluorophore (carboxytetramethyl rhodamine, TAMRA) and BHQ-2 (Black Hole Quencher 2) dark quencher. Strand separation results in an increase in the fluorescence of TAMRA (excitation 525 nm, emission 598 nm). This substrate construct operates in a red-shifted region where very few compound library members have been noted to fluoresce (PubChem AIDs 593 and 594). An additional feature of the assay is the inclusion of 2.5 ug/ml poly (dIdC), to reduce interference by compounds such as DNA intercalators, a major source of false inhibitors.
Opher Gileadi, Structural Genomics Consortium, University of Oxford
Screening Center PI: Austin, C.P.
Screening Center: NIH Chemical Genomics Center [NCGC]
Three uL of reaction buffer (25 mM Tris-HCl (pH 8.0), 5 mM NaCl, 2 mM MgCl2, 1mM DTT, 0.01% Tween- 20, and 2.5 ug/ml poly(dI-dC), including enzyme (50 nM RECQ1T1), were dispensed into a 1536-well Greiner black assay plate via solenoid-valve based nanoliter dispensers. Compounds (23 nl each in columns 5-48) and control (23 nl each in column 2 as dose-response) were transferred via a Kalypsys pintool equipped with a 1536-pin array. The plates were incubated for 15 min at room temperature, and then 1 ul of substrates (200 nM DNA and 2 mM ATP, final concentrations) was added to start the reaction. The plate was transferred into a ViewLux high-throughput CCD imager where the reaction progress was measured in a discontinuous kinetic mode (two reads spaced 2 hours apart, with intermediate room temperature incubation of the covered assay plate) by using standard red-fluorescence optics (excitation filter 525 nm, emission filter 598 nm). Enzyme-free and vehicle (DMSO) controls were included for signal normalization.
A general note: Quantitative high-throughput screening tests each substance at several concentrations.
In the case of `OCc1ccc(-c2nn(Cc3ccccc3)c3ccccc23)o1`, the outcome was inactive.

Take `CC1=C(C(=O)O)N2C(=O)[C@@H](NC(=O)C(N)c3ccccc3)[C@H]2SC1` (stereo partly drawn): the result was inactive.

With `Nc1nc(N)c2nc(CNc3ccc(C(=O)NC(CCC(=O)O)C(=O)O)cc3)cnc2n1` (stereo not drawn), the result was inactive.

Turning to `COc1cc2ncnc(Nc3cccc(Cl)c3)c2cc1OC`, the result was inactive.

Consider `CCN(CC)CC#CCOC(=O)C(O)(c1ccccc1)C1CCCCC1` (stereo not drawn), for which the outcome was inactive.

For the compound `NC(=O)c1cccc(N)c1`, the result was inactive.

Consider `O=C(O)C1CCCN(CCC=C(c2ccccc2)c2ccccc2)C1` (stereo not drawn), for which the result was inactive.

Turning to `CC(C)NCC(O)c1ccc(NS(C)(=O)=O)cc1` (stereo not drawn), the result was inactive.

As to `CC(=O)[C@H]1CC[C@H]2[C@@H]3CCC4=CC(=O)CC[C@]4(C)[C@H]3CC[C@]12C`, the result was inactive.

With `Cc1ccc(S(=O)(=O)N[C@@H](Cc2ccccc2)C(=O)CCl)cc1`, the result was inactive.

Consider `CCN1CCCC1CNC(=O)c1cc(S(N)(=O)=O)ccc1OC` (stereo not drawn), for which the outcome was inactive.

In the case of `CCCCS(=N)(=O)CCC(N)C(=O)O` (stereo not drawn), the outcome was inactive.

Take `CC(C)(C)NC(=O)[C@H]1CC[C@H]2[C@@H]3CC[C@H]4NC(=O)C=C[C@]4(C)[C@H]3CC[C@]12C`: the outcome was inactive.
